From the OligoGym collection come the findings set out here.
Further: reference of the scale not given here.

The target of one assay is RNPEPL1. As to the kind of experiment: pooled miR-30 sensor sort-seq; sequence = guide strand. As to conditions: shRNA.
For the sequence TAGTACACGAAGCAGTAGCCCT, the sensor-assay potency score (higher = more potent) was -0.845. The same measure, in the same setting: the value for TTGTACTTCTCCACATAGGCTC was -0.15. Still for that read-out and setting: then TACAAGAGACAGGCTGTCCTGT, with 0.345. The same measure, in the same setting: the value for TCTGTGTCTGCTTCAGCCTTGC was 0.0808. On to TAGGTGAACAGGTTCATCAGGT, for which the sensor-assay potency score (higher = more potent) worked out at 0.726. Same read-out and setting: the value for TGGCAGGAAGACAATGTCGTAC was -1.01; that for TGAACTTGTACTTCTCCACATA was -0.899; that for TACTTCTCCACATAGGCTCGGA was -0.423. TCAGGATAGTAGTCGTTGCGGA: the sensor-assay potency score (higher = more potent) is -0.665. On the same count and under the same terms, then TTCTCGTAGGTGAACAGGTTCA, with -0.738. Still for that read-out and setting: then TAGGTCTCGGTGGTGATACGGC, with -0.874; and TTCTGCGGTCCACAGCTGGAAA, with -1.5.

The target in another assay is ROBO3. The assay is described as above. The conditions noted are these: shRNA.
In turn, TAGCACAGTACTTTGCTGGCTT gave a sensor-assay potency score (higher = more potent) of 0.438. Sequence TTTCCTTTGGTCTCGCACTGGA returned a sensor-assay potency score (higher = more potent) of -0.00997. On the same count and under the same terms, the value for TCTTAGCACAGTACTTTGCTGG was -0.938; that for TTCATCTGGGTGGAGCACCCGC was -0.884; that for TTCAGCTGCCGCACTCTCCCGT was -0.447. Still for that read-out and setting: the value for TTGGCCATTGTCTTGAACTGGA was -0.232; that for TTGTCTTGAACTGGAGGTCATC was -1.28; that for TTGTAATATCTGTCGTCCGGGT was -0.931.

TTGGGCTTGCACCTTGATCTGG gave a sensor-assay potency score (higher = more potent) of -0.739. The sequence TGTAGGTCCAACATTGTCCAGC gave a sensor-assay potency score (higher = more potent) of -0.683. Same read-out and setting: then TTCGTTGTAATATCTGTCGTCC, with 0.714; and TTTATAAACAAGTCTCAGGTGG, with -0.186.
